Measurements taken from publication PMC7862700, “An all-to-all approach to the identification of sequence-specific readers for epigenetic DNA modifications on cytosine”.

Columns and labels:
Experiment in all cases: DAPPL (digital affinity profiling via proximity ligation, sequencing); 10 mM Tris-HCl pH 7.5, 50 mM NaCl, 1 mM DTT, 4% glycerol, room temperature, 30 min; GST-TFs on glutathione beads, 16-mer random dsDNA library, 0.1% formaldehyde crosslink after washing; high values mean tight binding
[1] = biological target: T1, FLI1 (Homo sapiens, UniProt Q01543 1-452); settings: protein: recombinant; tags: N-terminal GST; dsDNA, one strand shown
T1 sequence: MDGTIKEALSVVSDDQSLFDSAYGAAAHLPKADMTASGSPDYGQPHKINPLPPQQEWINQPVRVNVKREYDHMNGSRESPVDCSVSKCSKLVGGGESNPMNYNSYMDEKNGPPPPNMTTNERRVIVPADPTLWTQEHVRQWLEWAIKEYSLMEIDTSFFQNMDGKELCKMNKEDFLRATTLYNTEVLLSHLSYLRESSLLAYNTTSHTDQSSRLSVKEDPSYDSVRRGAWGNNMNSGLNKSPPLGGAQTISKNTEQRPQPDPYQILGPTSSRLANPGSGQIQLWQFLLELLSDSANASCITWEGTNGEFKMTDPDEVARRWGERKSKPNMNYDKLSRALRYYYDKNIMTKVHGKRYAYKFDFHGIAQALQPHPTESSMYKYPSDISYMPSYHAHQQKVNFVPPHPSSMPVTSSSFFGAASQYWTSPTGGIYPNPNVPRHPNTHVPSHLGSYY
Method in brief: (§1)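 Yeast served to express human transcription factors as GST fusions, which were then captured on glutathione beads and labelled with DNA barcodes. Pooled with a tag-only sample, they were incubated with 200 nmole of a 16-mer random double-stranded DNA library for 30 min at room temperature in Tris/NaCl/DTT/glycerol buffer, washed, crosslinked with 0.1% formaldehyde, ligated by proximity, amplified by PCR and sequenced. Dividing each hexamer's read frequency for a factor by its frequency for the tag-only sample gives the binding signal.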

[2] = biological target: T2, ELK1 (Homo sapiens, UniProt P19419 1-428); settings: protein: recombinant; tags: N-terminal GST; dsDNA, one strand shown
T2 sequence: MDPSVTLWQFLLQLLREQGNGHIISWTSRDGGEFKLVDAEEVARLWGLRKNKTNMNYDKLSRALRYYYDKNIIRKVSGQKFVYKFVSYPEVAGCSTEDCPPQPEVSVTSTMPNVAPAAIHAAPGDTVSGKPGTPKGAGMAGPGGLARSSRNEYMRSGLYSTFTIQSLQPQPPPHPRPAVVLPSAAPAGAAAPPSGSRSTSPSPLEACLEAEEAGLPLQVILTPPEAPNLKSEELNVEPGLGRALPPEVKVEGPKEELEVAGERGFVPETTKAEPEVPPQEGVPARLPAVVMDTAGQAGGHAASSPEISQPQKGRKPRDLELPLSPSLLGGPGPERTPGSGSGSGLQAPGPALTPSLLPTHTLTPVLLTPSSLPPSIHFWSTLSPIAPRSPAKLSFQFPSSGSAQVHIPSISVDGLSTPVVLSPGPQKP
Method in brief: as §1

[3] = biological target: T3, GABPA (Homo sapiens, UniProt Q06546 1-454); settings: protein: recombinant; tags: N-terminal GST; dsDNA, one strand shown
T3 sequence: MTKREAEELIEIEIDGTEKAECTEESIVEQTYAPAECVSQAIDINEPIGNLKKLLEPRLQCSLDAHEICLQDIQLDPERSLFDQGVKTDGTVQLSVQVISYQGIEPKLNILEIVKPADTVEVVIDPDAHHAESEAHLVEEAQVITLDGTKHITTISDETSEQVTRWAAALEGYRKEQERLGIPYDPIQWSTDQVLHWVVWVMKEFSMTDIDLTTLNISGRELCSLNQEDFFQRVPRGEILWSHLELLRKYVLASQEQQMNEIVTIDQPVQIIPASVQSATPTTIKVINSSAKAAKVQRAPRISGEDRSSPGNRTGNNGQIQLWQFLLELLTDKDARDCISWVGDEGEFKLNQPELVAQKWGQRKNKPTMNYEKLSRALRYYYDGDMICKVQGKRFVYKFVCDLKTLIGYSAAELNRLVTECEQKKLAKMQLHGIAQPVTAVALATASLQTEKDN
Method in brief: as §1

[4] = biological target: T4, ERG (Homo sapiens, UniProt P11308 1-479); settings: protein: recombinant; tags: N-terminal GST; dsDNA, one strand shown
T4 sequence: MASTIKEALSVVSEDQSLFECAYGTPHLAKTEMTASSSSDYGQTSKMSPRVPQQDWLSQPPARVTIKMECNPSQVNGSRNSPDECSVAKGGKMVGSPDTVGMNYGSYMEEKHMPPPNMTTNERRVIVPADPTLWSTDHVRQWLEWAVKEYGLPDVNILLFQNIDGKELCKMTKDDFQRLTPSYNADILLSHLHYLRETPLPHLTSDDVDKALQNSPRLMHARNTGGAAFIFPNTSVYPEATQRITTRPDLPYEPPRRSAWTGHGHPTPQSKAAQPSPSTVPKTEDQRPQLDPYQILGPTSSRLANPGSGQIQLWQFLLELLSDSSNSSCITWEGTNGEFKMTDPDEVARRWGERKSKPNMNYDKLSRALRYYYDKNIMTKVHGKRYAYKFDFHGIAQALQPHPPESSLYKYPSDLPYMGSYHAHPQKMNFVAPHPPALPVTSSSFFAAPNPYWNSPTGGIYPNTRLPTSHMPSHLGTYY
Method in brief: as §1

[5] = biological target: ELF1 (Homo sapiens, UniProt P32519 1-619); settings: protein: recombinant; tags: N-terminal GST; dsDNA, one strand shown
Method in brief: as §1

[6] = biological target: T5, EHF (Homo sapiens, UniProt Q9NZC4 1-300); settings: protein: recombinant; tags: N-terminal GST; dsDNA, one strand shown
T5 sequence: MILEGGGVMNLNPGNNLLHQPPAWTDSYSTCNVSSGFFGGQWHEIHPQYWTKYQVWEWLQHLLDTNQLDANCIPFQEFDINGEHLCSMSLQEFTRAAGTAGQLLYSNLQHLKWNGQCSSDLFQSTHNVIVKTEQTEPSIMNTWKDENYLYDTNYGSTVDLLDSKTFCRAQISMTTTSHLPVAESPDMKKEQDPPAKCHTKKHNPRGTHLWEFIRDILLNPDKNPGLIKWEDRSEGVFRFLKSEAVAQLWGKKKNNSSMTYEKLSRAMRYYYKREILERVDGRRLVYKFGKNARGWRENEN
Method in brief: as §1

[7] = biological target: SPI1 (Homo sapiens, UniProt P17947 1-270); settings: protein: recombinant; tags: N-terminal GST; dsDNA, one strand shown
Method in brief: as §1

[8] = biological target: SPIB (Homo sapiens, UniProt Q01892 1-262); settings: protein: recombinant; tags: N-terminal GST; dsDNA, one strand shown
Method in brief: as §1

[9] = biological target: T6, ELK3 (Homo sapiens, UniProt P41970 1-407); settings: protein: recombinant; tags: N-terminal GST; dsDNA, one strand shown
T6 sequence: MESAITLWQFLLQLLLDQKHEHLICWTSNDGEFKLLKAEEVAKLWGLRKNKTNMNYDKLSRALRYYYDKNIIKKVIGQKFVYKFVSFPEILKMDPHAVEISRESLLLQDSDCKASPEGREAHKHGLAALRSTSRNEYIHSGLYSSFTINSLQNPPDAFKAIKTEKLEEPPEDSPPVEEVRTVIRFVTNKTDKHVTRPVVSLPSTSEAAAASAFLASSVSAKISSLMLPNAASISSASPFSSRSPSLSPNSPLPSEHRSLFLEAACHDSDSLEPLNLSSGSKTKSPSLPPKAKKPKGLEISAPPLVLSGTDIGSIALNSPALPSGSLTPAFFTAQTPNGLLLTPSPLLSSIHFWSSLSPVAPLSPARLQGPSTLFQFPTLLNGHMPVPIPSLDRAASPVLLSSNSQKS
Method in brief: as §1

[10] = biological target: T7, FEV (Homo sapiens, UniProt Q99581 1-238); settings: protein: recombinant; tags: N-terminal GST; dsDNA, one strand shown
T7 sequence: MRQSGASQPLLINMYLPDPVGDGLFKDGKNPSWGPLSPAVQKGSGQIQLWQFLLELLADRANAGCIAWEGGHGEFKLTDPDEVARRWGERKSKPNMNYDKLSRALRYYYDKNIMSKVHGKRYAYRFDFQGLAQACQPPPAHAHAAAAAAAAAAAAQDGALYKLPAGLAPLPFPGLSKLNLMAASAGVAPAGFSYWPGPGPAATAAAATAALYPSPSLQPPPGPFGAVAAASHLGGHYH
Method in brief: as §1

[11] = biological target: ETV5 (Homo sapiens, UniProt P41161 1-510); settings: protein: recombinant; tags: N-terminal GST; dsDNA, one strand shown
Method in brief: as §1

[12] = biological target: HSF1 (Homo sapiens, UniProt Q00613 1-529); settings: protein: recombinant; tags: N-terminal GST; chain copies: 3; dsDNA, one strand shown
Method in brief: as §1

[13] = biological target: T8, SPIC (Homo sapiens, UniProt Q8N5J4 1-248); settings: protein: recombinant; tags: N-terminal GST; dsDNA, one strand shown
T8 sequence: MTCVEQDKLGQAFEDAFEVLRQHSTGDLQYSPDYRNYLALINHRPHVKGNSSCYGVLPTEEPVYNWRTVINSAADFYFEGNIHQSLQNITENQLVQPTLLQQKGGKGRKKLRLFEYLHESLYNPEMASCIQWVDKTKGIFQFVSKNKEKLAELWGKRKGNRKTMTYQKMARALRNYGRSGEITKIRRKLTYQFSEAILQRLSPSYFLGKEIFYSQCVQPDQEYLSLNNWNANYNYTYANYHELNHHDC
Method in brief: as §1

[14] = biological target: ELF4 (Homo sapiens, UniProt Q99607 1-663); settings: protein: recombinant; tags: N-terminal GST; dsDNA, one strand shown
Method in brief: as §1

[15] = biological target: T9, ELK4 (Homo sapiens, UniProt P28324-2 1-405); settings: protein: recombinant; tags: N-terminal GST; dsDNA, one strand shown
T9 sequence: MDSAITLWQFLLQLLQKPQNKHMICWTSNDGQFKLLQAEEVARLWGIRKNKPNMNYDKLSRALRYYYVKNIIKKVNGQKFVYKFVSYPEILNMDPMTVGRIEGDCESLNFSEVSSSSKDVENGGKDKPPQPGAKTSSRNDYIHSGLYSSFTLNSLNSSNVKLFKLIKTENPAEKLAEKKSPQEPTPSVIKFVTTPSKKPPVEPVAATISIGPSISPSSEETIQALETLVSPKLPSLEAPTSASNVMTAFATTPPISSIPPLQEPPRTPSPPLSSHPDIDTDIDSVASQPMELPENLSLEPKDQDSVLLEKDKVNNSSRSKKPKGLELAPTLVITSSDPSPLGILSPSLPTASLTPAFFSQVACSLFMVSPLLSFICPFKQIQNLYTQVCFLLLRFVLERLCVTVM
Method in brief: as §1

[16] = biological target: T10, ETV2 (Homo sapiens, UniProt O00321 1-342); settings: protein: recombinant; tags: N-terminal GST; dsDNA, one strand shown
T10 sequence: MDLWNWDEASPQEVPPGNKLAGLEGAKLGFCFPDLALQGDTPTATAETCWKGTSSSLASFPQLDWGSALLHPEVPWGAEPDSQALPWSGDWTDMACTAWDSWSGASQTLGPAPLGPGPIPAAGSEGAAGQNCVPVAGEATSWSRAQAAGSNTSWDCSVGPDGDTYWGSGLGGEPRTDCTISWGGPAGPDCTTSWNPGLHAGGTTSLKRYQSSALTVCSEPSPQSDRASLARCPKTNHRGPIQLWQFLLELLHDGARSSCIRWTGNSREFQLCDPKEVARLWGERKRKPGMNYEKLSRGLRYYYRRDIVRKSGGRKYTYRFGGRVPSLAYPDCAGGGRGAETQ
Method in brief: as §1

[17] = biological target: T11, ELF3 (Homo sapiens, UniProt P78545 1-371); settings: protein: recombinant; tags: N-terminal GST; dsDNA, one strand shown
T11 sequence: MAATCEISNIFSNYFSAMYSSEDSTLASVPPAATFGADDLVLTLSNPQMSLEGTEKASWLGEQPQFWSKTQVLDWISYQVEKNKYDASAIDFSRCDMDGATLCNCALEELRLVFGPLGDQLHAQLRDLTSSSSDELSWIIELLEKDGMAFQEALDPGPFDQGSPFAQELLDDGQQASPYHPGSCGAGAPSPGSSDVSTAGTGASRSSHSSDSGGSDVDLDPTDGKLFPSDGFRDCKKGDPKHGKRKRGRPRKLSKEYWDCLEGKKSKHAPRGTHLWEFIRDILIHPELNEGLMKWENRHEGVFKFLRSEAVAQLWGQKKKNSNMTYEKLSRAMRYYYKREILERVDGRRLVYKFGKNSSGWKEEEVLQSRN
Method in brief: as §1

[18] = biological target: CRX (Homo sapiens, UniProt O43186 1-299); settings: protein: recombinant; tags: N-terminal GST; dsDNA, one strand shown
Method in brief: as §1

[19] = biological target: ETV1 (Homo sapiens, UniProt P50549 1-477); settings: protein: recombinant; tags: N-terminal GST; dsDNA, one strand shown
Method in brief: as §1

Chain of ETV5 (P41161 whole entry): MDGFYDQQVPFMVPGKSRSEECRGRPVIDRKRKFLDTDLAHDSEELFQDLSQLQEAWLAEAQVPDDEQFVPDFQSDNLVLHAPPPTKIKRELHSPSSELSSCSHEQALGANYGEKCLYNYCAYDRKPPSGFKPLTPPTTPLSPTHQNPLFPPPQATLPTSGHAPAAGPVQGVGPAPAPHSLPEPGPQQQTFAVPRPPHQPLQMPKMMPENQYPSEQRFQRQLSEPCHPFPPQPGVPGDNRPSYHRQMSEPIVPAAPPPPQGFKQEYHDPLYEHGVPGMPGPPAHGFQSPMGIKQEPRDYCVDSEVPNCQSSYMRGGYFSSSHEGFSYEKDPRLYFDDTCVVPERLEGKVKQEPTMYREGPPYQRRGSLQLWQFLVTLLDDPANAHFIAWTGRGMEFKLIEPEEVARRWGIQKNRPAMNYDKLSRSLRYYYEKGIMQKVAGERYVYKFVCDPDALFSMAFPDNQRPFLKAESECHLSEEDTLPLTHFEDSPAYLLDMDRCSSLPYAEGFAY
Chain of CRX (O43186 whole entry): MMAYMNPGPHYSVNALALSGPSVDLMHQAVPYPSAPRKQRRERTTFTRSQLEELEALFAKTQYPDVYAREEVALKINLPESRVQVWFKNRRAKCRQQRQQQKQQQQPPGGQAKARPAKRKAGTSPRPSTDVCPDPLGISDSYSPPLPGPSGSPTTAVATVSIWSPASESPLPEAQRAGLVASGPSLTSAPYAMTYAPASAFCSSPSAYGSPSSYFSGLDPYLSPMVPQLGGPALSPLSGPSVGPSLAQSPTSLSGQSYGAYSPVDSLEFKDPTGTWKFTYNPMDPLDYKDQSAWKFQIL
Chain of SPIB (Q01892 whole entry): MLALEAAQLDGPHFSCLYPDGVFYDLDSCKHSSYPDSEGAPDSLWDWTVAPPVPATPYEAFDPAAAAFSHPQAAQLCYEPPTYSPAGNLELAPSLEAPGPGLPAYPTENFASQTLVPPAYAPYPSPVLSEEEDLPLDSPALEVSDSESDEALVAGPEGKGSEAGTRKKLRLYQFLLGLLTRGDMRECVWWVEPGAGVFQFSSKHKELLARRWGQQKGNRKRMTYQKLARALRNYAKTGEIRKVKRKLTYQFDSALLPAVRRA
Chain of HSF1 (Q00613 whole entry): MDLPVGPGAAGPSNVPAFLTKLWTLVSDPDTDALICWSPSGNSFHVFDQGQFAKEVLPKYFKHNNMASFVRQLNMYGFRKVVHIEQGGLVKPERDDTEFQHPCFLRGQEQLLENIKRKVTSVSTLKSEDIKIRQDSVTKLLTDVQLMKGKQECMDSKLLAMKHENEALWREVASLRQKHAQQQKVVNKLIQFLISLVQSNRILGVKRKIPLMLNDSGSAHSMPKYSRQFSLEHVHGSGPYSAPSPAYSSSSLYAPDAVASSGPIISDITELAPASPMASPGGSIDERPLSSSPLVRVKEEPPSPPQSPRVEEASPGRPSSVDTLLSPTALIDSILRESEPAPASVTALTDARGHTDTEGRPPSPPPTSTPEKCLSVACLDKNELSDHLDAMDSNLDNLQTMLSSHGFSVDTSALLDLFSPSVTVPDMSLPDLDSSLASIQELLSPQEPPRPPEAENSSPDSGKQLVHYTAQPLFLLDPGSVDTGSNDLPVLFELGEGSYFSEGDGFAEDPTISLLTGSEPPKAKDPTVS
Chain of ELF4 (Q99607 whole entry): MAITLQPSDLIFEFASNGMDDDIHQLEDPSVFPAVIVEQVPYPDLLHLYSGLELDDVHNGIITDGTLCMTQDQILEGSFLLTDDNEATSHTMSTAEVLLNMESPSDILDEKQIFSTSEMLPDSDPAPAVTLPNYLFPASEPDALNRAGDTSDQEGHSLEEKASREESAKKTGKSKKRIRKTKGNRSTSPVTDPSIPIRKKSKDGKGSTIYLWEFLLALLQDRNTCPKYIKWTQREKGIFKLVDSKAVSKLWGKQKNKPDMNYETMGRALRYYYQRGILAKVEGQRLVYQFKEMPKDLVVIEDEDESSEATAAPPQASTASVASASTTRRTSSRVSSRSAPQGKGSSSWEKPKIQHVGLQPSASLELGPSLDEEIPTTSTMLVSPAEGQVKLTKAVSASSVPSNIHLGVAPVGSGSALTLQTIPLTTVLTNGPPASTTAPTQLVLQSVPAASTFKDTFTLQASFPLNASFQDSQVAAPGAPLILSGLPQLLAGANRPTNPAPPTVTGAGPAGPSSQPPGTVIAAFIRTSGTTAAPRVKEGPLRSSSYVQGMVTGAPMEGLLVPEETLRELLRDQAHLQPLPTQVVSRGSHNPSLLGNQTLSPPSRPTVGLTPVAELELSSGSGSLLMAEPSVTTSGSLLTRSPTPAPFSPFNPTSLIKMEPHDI
Chain of ELF1 (P32519 whole entry): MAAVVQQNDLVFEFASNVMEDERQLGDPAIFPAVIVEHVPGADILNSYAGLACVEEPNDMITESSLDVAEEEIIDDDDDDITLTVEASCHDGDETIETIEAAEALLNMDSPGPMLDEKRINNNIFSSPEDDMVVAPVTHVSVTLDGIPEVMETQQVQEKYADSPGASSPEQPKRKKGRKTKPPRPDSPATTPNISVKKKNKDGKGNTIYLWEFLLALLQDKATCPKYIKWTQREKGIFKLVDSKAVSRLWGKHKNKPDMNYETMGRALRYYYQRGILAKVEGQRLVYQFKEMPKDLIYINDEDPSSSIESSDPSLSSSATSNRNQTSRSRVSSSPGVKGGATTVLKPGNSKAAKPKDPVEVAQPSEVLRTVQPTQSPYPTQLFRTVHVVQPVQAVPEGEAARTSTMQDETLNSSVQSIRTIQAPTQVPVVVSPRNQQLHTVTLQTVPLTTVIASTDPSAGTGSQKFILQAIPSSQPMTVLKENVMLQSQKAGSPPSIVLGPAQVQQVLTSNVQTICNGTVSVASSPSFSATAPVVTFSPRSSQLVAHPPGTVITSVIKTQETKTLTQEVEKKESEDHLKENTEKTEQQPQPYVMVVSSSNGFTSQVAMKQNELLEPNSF
Chain of ETV1 (P50549 whole entry): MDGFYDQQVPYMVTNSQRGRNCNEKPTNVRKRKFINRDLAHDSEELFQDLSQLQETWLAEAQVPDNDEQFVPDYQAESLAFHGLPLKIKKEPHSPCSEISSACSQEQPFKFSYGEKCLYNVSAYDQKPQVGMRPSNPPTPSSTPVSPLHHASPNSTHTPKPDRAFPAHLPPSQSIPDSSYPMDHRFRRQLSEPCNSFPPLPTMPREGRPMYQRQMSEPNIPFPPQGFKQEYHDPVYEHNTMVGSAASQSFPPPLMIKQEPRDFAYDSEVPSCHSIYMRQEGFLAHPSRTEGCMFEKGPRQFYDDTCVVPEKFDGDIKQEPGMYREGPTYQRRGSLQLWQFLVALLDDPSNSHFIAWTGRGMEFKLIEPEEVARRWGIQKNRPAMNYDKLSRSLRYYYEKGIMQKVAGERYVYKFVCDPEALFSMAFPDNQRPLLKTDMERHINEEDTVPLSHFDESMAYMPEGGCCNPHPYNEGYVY

CCTTAA
binding signal [1]: 1.38 fold enrichment (6-mer frequency, TF over GST control) | binding signal [2]: 1.24 fold enrichment (6-mer frequency, TF over GST control) | binding signal [3]: 1.27 fold enrichment (6-mer frequency, TF over GST control) | binding signal [4]: 1.31 fold enrichment (6-mer frequency, TF over GST control) | binding signal [5]: 1.35 fold enrichment (6-mer frequency, TF over GST control) | binding signal [6]: 1.34 fold enrichment (6-mer frequency, TF over GST control) | binding signal [7]: 1.4 fold enrichment (6-mer frequency, TF over GST control) | binding signal [8]: 1.45 fold enrichment (6-mer frequency, TF over GST control) | binding signal [9]: 1.2 fold enrichment (6-mer frequency, TF over GST control) | binding signal [10]: 1.33 fold enrichment (6-mer frequency, TF over GST control) | binding signal [11]: 1.25 fold enrichment (6-mer frequency, TF over GST control) | binding signal [12]: 1.62 fold enrichment (6-mer frequency, TF over GST control) | binding signal [13]: 1.22 fold enrichment (6-mer frequency, TF over GST control) | binding signal [14]: 1.3 fold enrichment (6-mer frequency, TF over GST control) | binding signal [15]: 1.27 fold enrichment (6-mer frequency, TF over GST control) | binding signal [16]: 1.35 fold enrichment (6-mer frequency, TF over GST control) | binding signal [17]: 1.37 fold enrichment (6-mer frequency, TF over GST control) | binding signal [18]: 2.17 fold enrichment (6-mer frequency, TF over GST control) | binding signal [19]: 1.34 fold enrichment (6-mer frequency, TF over GST control)
